Test results: the supplement of paper PMC10849652
Targets with a hit are over-represented here; the source holds about 8,800 in all. About 0.5% of all pairs of compound and target were hits. Unmarked numbers belong to inactive results.

Tests used:
Assay in all cases: log2 fold change, soluble protein after heating vs DMSO (PISA); higher = thermal stabilisation; K562 lysate, 10 uM; active = over 0.2 and 3.5 SD of the protein, either way, in both replicates (recomputed)
nilotinib = compound: Cc1cn(-c2cc(NC(=O)c3ccc(C)c(Nc4nccc(-c5cccnc5)n4)c3)cc(C(F)(F)F)c2)cn1 [nilotinib]
Method in brief: (§1)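 To prepare the extract, K562 pellets were dounce-homogenised in PBS pH 7.4 with 1 mM MgCl2, giving crude material at 1 mg/mL protein. This was treated with 10 μM compound for 30 min, then heated in aliquots for 3 min over 48°C-58°C before pooling and addition of NP-40 to 0.5% at 4°C. Centrifugation at 21,000xg for 90 min left soluble protein in the supernatant, which TMTpro 16plex LC-MS/MS quantified with equalised channel sums. Results are log-two fold changes in thermal stability compared with solvent controls, from duplicates.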

[1] = compound: Cc1nc(Nc2n[nH]c3c2CN(C(=O)N[C@H](CN(C)C)c2ccccc2)C3(C)C)c2sccc2n1
Method in brief: as §1

dasatinib = compound: Cc1nc(Nc2ncc(C(=O)Nc3c(C)cccc3Cl)s2)cc(N2CCN(CCO)CC2)n1 [dasatinib]
Method in brief: as §1

[2] = compound: Cc1ncc(-c2ccnc(Nc3ccc(S(C)(=O)=O)cc3)n2)n1C(C)C
Method in brief: as §1

[3] = compound: Cn1cc(-c2ccc3c(c2)CCN3C(=O)Cc2cccc(C(F)(F)F)c2)c2c(N)ncnc21
Method in brief: as §1

quisinostat = compound: Cn1cc(CNCC2CCN(c3ncc(C(=O)NO)cn3)CC2)c2ccccc21 [quisinostat]
Method in brief: as §1

tipifarnib = compound: Cn1cncc1[C@@](N)(c1ccc(Cl)cc1)c1ccc2c(c1)c(-c1cccc(Cl)c1)cc(=O)n2C [tipifarnib]
Method in brief: as §1

[4] = compound: NC(=O)Nc1cc(-c2cccc(F)c2)sc1C(=O)N[C@H]1CCCNC1
Method in brief: as §1

[5] = compound: NC1(c2ccc(-c3nc4ccn5c(=O)[nH]nc5c4cc3-c3ccccc3)cc2)CCC1
Method in brief: as §1

[6] = compound: NCC(=O)Nc1ccc(-n2nc(C(F)(F)F)cc2-c2ccc3c(ccc4ccccc43)c2)cc1
Method in brief: as §1

vorinostat = compound: O=C(CCCCCCC(=O)Nc1ccccc1)NO [vorinostat]
Method in brief: as §1

silmitasertib = compound: O=C(O)c1ccc2c(c1)nc(Nc1cccc(Cl)c1)c1ccncc12 [silmitasertib]
Method in brief: as §1

[7] = compound: O=C1NC(=O)C(c2cnc3ccccn23)=C1c1cn2c3c(cc(F)cc13)CN(C(=O)N1CCCCC1)CC2
Method in brief: as §1

entospletinib = compound: c1cn2cc(-c3ccc4cn[nH]c4c3)nc(Nc3ccc(N4CCOCC4)cc3)c2n1 [entospletinib]
Method in brief: as §1

[8] = compound: NC(=O)c1cnc(N[C@@H]2CCCC[C@@H]2N)nc1Nc1cccc(-n2nccn2)c1
Method in brief: as §1

MARF1 (UniProt Q9Y4F3)
log2 fold change (nilotinib): -0.064 | log2 fold change [1]: 0.024 | log2 fold change (dasatinib): -0.031 | log2 fold change [2]: 0.031 | log2 fold change [3]: -0.03 | log2 fold change (quisinostat): -0.053 | log2 fold change (tipifarnib): -0.062 | log2 fold change [4]: 0.088 | log2 fold change [5]: -0.035 | log2 fold change [6]: 0.006 | log2 fold change (vorinostat): -0.471 (active) | log2 fold change (silmitasertib): 0.003 | log2 fold change [7]: -0.045 | log2 fold change (entospletinib): 0.049

LSM11 (UniProt P83369)
Chain of UniProt P83369 (P83369 whole entry, looked up): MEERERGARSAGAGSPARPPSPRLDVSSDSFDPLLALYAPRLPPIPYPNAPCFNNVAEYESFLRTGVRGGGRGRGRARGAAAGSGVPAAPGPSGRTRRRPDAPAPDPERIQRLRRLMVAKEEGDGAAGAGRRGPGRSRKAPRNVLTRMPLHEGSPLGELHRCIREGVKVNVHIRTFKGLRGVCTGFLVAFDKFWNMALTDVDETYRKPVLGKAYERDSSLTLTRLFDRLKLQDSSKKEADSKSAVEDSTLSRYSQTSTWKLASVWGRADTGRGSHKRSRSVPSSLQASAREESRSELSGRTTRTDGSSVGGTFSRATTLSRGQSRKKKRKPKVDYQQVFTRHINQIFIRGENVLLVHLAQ
log2 fold change (dasatinib): 0.266 | log2 fold change [3]: -0.049 | log2 fold change (quisinostat): -0.114 | log2 fold change [4]: 0.049 | log2 fold change [5]: -0.037 | log2 fold change [6]: 0.233 | log2 fold change (vorinostat): -0.027 | log2 fold change (silmitasertib): 0.194 | log2 fold change [7]: 0.014 | log2 fold change (entospletinib): -0.02

MRC2 (UniProt Q9UBG0)
log2 fold change (nilotinib): -0.001 | log2 fold change [1]: -0.055 | log2 fold change (dasatinib): -0.201 | log2 fold change [2]: 0.26 | log2 fold change [3]: 0.073 | log2 fold change (quisinostat): -0.056 | log2 fold change (tipifarnib): 0.083 | log2 fold change [4]: 0.144 | log2 fold change [5]: 0.068 | log2 fold change (vorinostat): 0.346 | log2 fold change (silmitasertib): -0.051 | log2 fold change [7]: -0.171 | log2 fold change (entospletinib): -0.055

MAP4K2 (UniProt Q12851)
log2 fold change (dasatinib): 0.511 | log2 fold change [3]: 0.123 | log2 fold change (quisinostat): -0.193 | log2 fold change [4]: 0.965 (active) | log2 fold change [8]: 0.159 | log2 fold change [5]: -0.062 | log2 fold change [6]: 0.03 | log2 fold change (vorinostat): -0.263 | log2 fold change (silmitasertib): 0.064 | log2 fold change [7]: -0.104 | log2 fold change (entospletinib): 0.15

LY6E (UniProt Q16553)
Chain of UniProt Q16553 (Q16553 whole entry, looked up): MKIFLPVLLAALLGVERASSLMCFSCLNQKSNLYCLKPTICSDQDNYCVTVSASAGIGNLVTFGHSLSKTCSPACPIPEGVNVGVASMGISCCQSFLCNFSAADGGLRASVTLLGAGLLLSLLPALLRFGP
log2 fold change (nilotinib): -0.141 | log2 fold change [1]: 0.031 | log2 fold change [2]: 0.056 | log2 fold change (tipifarnib): 0.033 | log2 fold change [8]: 0.08 | log2 fold change [6]: 0.165 | log2 fold change (entospletinib): -0.013

MRPL30 isoform 2 (UniProt Q8TCC3)
log2 fold change (nilotinib): -0.048 | log2 fold change [1]: -0.066 | log2 fold change (dasatinib): -0.038 | log2 fold change [2]: 0.047 | log2 fold change [3]: 0.03 | log2 fold change (quisinostat): -0.13 | log2 fold change (tipifarnib): 0.052 | log2 fold change [4]: -0.007 | log2 fold change [8]: 0 | log2 fold change [5]: 0.039 | log2 fold change (vorinostat): 0.041 | log2 fold change (silmitasertib): -0.023 | log2 fold change [7]: -0.012 | log2 fold change (entospletinib): -0.046

KIFC3 isoform 6 (UniProt Q9BVG8)
log2 fold change (dasatinib): -0.055 | log2 fold change [3]: -0.146 | log2 fold change (quisinostat): -0.189 | log2 fold change [4]: 0.079 | log2 fold change [5]: -0.213 | log2 fold change [6]: 0.03 | log2 fold change (vorinostat): -0.025 | log2 fold change (silmitasertib): -0.124 | log2 fold change [7]: 0.119 | log2 fold change (entospletinib): -0.063

LRRC7 (UniProt Q96NW7)
log2 fold change (dasatinib): 0.059 | log2 fold change [3]: -0.043 | log2 fold change (quisinostat): 0.128 | log2 fold change [4]: -0.009 | log2 fold change [8]: 0.069 | log2 fold change [6]: -0.097 | log2 fold change [7]: -0.012 | log2 fold change (entospletinib): -0.108

MAP4K4 isoform 6 (UniProt O95819)
log2 fold change (dasatinib): -0.01 | log2 fold change [3]: 0.115 | log2 fold change [8]: 0.021 | log2 fold change [5]: 0.083 | log2 fold change (vorinostat): -0.134 | log2 fold change (silmitasertib): 0.02 | log2 fold change (entospletinib): 0.094

KIF21A (UniProt H0YI78)
log2 fold change (nilotinib): 0.067 | log2 fold change [1]: -0.005 | log2 fold change (dasatinib): 0.044 | log2 fold change [2]: 0.143 | log2 fold change [3]: 0.055 | log2 fold change (tipifarnib): -0.069 | log2 fold change [8]: 0.104 | log2 fold change [5]: 0.082 | log2 fold change (vorinostat): -0.113 | log2 fold change (silmitasertib): -0.016

MDM2 isoform 11 (UniProt Q00987)
Chain of UniProt Q00987 (Q00987 whole entry, looked up): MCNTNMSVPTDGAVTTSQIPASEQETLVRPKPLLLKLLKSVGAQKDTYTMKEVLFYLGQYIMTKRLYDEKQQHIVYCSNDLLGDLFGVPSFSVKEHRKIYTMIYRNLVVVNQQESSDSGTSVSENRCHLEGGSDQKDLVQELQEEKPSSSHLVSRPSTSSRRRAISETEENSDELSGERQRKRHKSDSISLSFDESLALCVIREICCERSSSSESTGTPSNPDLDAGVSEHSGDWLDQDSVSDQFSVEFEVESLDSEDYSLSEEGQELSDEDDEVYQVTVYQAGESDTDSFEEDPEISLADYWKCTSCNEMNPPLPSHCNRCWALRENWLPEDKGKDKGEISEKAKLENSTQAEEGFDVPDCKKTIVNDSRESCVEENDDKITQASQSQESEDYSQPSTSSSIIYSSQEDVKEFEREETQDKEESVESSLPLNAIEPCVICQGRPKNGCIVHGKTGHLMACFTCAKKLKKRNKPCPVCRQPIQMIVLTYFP
log2 fold change (quisinostat): -0.2 | log2 fold change [4]: -0.077 | log2 fold change [5]: -0.195 | log2 fold change [6]: -0.137 | log2 fold change (vorinostat): -0.062 | log2 fold change (silmitasertib): 0 | log2 fold change [7]: -0.039

LIMK1 (UniProt P53667)
log2 fold change (nilotinib): -0.315 | log2 fold change [1]: 0.008 | log2 fold change (dasatinib): 0.4 | log2 fold change [2]: 0.031 | log2 fold change [3]: 0.146 | log2 fold change (quisinostat): -0.145 | log2 fold change (tipifarnib): 0.102 | log2 fold change [4]: 0.126 | log2 fold change [8]: 0.118 | log2 fold change [6]: -0.127 | log2 fold change [7]: 0.281 | log2 fold change (entospletinib): 0.027

MAPK12 (UniProt P53778)
Chain of UniProt P53778 (P53778 whole entry, looked up): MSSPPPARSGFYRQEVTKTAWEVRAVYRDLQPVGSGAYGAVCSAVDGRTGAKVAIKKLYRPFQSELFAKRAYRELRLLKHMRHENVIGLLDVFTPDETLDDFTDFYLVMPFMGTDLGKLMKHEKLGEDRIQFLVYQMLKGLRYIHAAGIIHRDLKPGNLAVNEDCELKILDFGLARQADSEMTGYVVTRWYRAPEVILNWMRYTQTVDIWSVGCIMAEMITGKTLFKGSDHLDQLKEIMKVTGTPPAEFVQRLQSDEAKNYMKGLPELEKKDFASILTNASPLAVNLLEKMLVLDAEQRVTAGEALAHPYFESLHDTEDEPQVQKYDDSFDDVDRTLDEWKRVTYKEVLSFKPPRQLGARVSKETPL
log2 fold change (nilotinib): 0.082 | log2 fold change [1]: 0.048 | log2 fold change (dasatinib): -0.057 | log2 fold change [2]: 0.085 | log2 fold change [3]: 0.375 (active) | log2 fold change (quisinostat): 0.051 | log2 fold change (tipifarnib): -0.005 | log2 fold change [4]: -0.015 | log2 fold change [5]: -0.044 | log2 fold change [6]: 0 | log2 fold change (vorinostat): 0.181 | log2 fold change (silmitasertib): -0.027 | log2 fold change [7]: -0.067 | log2 fold change (entospletinib): -0.027

MAP3K6 (UniProt O95382)
log2 fold change (nilotinib): 0.122 | log2 fold change [1]: -0.023 | log2 fold change [2]: 0.006 | log2 fold change (tipifarnib): -0.011 | log2 fold change [6]: -0.088 | log2 fold change (entospletinib): -0.043

MOCS3 (UniProt O95396)
log2 fold change (nilotinib): -0.008 | log2 fold change [1]: -0.054 | log2 fold change (dasatinib): -0.056 | log2 fold change [2]: 0.056 | log2 fold change [3]: -0.049 | log2 fold change (quisinostat): -0.219 | log2 fold change (tipifarnib): 0.045 | log2 fold change [4]: -0.054 | log2 fold change [5]: -0.03 | log2 fold change [6]: 0.062 | log2 fold change (vorinostat): -0.458 (active) | log2 fold change (silmitasertib): -0.012 | log2 fold change [7]: 0.053 | log2 fold change (entospletinib): 0.035

KMT2B (UniProt Q9UMN6)
Chain of UniProt Q9UMN6 (Q9UMN6 whole entry, looked up): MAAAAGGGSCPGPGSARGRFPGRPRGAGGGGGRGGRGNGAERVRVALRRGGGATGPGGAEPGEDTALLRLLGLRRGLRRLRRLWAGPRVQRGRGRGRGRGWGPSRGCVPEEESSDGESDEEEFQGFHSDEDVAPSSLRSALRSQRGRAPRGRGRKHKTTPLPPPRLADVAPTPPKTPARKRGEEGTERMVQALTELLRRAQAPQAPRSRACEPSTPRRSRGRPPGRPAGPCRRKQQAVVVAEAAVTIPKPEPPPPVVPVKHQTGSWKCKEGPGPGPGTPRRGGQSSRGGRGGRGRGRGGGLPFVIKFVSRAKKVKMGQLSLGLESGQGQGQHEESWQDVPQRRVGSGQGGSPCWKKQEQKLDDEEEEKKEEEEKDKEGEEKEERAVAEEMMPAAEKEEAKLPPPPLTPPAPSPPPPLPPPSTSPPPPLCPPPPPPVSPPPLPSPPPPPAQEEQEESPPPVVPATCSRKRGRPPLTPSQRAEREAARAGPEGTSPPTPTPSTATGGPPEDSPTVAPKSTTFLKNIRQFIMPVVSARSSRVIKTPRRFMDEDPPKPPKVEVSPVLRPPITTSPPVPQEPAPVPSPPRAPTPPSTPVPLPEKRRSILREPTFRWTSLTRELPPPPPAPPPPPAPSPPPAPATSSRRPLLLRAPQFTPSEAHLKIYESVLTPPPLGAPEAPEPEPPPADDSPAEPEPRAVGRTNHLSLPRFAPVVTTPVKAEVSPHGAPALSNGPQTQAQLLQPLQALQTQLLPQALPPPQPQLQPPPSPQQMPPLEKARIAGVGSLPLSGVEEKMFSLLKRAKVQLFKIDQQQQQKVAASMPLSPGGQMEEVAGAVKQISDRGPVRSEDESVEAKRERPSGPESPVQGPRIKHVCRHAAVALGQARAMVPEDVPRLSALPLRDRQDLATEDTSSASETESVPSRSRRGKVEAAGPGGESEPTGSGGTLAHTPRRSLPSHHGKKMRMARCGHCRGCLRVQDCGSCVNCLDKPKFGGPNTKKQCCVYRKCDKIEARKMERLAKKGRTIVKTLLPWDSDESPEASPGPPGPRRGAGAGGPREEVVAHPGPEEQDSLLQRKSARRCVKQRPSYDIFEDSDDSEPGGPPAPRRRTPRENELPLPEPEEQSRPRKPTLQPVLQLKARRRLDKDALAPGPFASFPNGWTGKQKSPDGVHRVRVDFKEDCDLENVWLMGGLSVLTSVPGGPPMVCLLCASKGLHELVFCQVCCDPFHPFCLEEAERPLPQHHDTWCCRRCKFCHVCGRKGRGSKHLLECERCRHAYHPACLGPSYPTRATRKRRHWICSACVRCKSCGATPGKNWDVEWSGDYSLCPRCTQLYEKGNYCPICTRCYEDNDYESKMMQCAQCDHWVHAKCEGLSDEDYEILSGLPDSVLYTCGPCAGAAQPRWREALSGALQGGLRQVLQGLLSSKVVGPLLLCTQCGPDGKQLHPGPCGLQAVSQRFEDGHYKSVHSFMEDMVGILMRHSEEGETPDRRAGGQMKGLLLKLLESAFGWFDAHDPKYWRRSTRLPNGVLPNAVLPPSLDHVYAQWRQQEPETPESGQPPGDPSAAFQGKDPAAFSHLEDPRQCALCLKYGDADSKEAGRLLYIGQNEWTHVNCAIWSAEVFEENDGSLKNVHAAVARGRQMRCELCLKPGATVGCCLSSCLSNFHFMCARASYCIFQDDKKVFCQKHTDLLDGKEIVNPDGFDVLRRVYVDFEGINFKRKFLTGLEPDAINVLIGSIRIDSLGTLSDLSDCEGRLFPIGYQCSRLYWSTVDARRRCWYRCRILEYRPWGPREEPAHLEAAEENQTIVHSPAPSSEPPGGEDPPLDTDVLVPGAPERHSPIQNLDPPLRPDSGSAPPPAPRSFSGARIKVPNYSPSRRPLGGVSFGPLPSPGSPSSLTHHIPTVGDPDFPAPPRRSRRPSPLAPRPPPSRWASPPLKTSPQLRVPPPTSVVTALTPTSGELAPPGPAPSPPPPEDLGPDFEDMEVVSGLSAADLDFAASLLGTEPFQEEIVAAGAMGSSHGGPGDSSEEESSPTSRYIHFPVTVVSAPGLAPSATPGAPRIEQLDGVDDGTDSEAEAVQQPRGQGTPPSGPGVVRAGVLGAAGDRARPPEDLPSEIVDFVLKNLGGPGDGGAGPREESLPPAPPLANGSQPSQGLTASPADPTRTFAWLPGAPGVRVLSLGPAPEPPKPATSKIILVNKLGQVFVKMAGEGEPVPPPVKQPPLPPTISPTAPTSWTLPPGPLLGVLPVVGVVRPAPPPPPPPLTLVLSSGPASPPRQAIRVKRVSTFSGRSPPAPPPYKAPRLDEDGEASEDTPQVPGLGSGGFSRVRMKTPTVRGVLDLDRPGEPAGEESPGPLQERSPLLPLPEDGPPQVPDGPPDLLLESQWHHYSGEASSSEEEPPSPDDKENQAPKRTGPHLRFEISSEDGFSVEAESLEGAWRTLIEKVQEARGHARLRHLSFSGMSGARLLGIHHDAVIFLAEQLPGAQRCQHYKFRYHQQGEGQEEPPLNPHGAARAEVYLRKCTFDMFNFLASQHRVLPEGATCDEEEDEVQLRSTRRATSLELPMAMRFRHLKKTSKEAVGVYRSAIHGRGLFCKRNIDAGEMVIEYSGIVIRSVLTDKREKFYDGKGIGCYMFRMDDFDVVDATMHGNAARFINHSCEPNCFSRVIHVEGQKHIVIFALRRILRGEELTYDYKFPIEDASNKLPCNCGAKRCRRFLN
log2 fold change (dasatinib): 0.013 | log2 fold change [3]: 0.108 | log2 fold change (quisinostat): 0.346 | log2 fold change [4]: -0.047 | log2 fold change [5]: 0.122 | log2 fold change (vorinostat): 0.531 | log2 fold change (silmitasertib): -0.76 (active) | log2 fold change [7]: 0.211 | log2 fold change (entospletinib): 0.116

LRPPRC (UniProt H7C3W8)
log2 fold change [6]: 0.792

MDM1 (UniProt Q8TC05)
Chain of UniProt Q8TC05 (Q8TC05 whole entry, looked up): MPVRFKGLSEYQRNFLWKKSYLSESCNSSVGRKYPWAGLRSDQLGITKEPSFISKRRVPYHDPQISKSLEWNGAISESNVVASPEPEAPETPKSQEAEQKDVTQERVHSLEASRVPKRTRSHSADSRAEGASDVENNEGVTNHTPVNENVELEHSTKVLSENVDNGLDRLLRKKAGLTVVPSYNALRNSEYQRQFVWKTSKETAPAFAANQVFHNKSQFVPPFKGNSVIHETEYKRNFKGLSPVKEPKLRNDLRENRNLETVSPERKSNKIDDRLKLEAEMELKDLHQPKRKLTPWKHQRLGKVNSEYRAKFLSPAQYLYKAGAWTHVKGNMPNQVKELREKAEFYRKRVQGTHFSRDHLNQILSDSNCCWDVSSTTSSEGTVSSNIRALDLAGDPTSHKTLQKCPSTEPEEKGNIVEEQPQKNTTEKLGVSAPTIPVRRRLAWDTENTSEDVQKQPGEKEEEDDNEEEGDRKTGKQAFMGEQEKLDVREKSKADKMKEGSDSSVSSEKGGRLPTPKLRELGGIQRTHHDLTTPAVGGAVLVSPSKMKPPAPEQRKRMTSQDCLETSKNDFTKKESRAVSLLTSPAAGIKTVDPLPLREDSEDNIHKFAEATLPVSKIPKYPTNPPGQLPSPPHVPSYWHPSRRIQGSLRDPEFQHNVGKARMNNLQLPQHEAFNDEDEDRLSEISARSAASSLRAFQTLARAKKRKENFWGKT
log2 fold change (nilotinib): -0.073 | log2 fold change [1]: -0.008 | log2 fold change (dasatinib): 0.015 | log2 fold change [2]: -0.149 | log2 fold change [3]: 0.056 | log2 fold change (tipifarnib): 0.006 | log2 fold change [8]: -0.005 | log2 fold change [5]: 0.061 | log2 fold change [6]: 0.056 | log2 fold change (vorinostat): 0.085 | log2 fold change (silmitasertib): 0.093 | log2 fold change (entospletinib): -0.119
